Out of some 52,000 compounds screened, about 1,700 (3.3%) were called active. The sample holds actives, similar compounds and a random draw of the others, so the mix is not that of the screen. Cut-off read from the data, not from the text of the source: active = survival mostly below about 52% (no sharp cut-off); inactive = mostly above about 56%.
tested on: Wild type; assay: S. aureus survival, RN4220 and DeltatarO strains – OD600, teichoic acid synthesis inhibitors, primary screen (AID 463173); conditions: S. aureus RN4220 wild type/DeltatarO growth, OD600, 18 h, hits give low values, screened at 18.75 µg/mL (by protocol)

Row | SMILES | survival
1 | CCCCN(CC)CCCNC(=O)c1cc2c(=O)oc3ccc(C)cc3c2s1 | 97% (inactive)
2 | Cc1cn(C)c(CC(=O)Nc2ccc(F)cc2Cl)c1C(=O)O | 76% (inactive)
3 | CCOCCCNC(=O)C(c1ccc(OC)cc1)N(Cc1ccc2c(c1)OCO2)C(=O)c1ccc(NC(C)=O)cc1 (configuration not stated) | 69% (inactive)
4 | CCc1ccc(N2C(=O)C3C4CCCC4=C4CCCC4C3C2=O)cc1 (configuration not stated) | 116% (inactive)
5 | Cc1ccc(-n2c(SCC(=O)N3CCC(C)CC3)nc3c([nH]c4ccccc43)c2=O)cc1 | -6% (active)
6 | Cc1cccc(Cn2c(Cc3ccccc3)nc3ccccc32)c1 | 29% (active)
7 | Cc1cc(C)cc(Nc2nc3cc(Cl)c(Cl)cc3nc2-n2nc(C)cc2C)c1 | 81% (inactive)
8 | Cc1c(Cl)cccc1-n1ncc(C(=O)Nc2ccc(F)cc2F)c1C1CCN(C(=O)OC(C)(C)C)CC1 | 71% (inactive)
9 | CCCCN1C(=O)C(O)(CC(=O)c2ccc(C(C)(C)C)cc2)c2ccccc21 (configuration not stated) | 3% (active)
10 | Cc1cc(Br)ccc1NC(=O)CN1C(=O)c2cccnc2Sc2ccccc21 | 85% (inactive)
11 | Cc1c(CC(=O)NCCc2ccccc2)c(=O)oc2c(C)c3occ(C(C)(C)C)c3cc12 | 84% (inactive)
12 | Cc1ccc2nc(Nc3ccc(Br)cc3)nc(-c3ccccc3)c2c1 | 56% (inactive)
13 | CCSc1nc(NC(C)=O)nn1C(C)=O | 103% (inactive)
14 | Cc1cccc(OCC(=O)Nc2cccc(C(=O)OCc3cc(=O)n4c(C)csc4n3)c2)c1 | -6% (active)
15 | Cc1ccccc1CNC(=O)c1ccc(CSc2nc3cccnc3n2Cc2ccccc2)cc1 | 47% (inactive)
16 | Cc1ccc(-c2nc(-c3cccs3)c(-c3cccs3)[nH]2)cc1 | 76% (inactive)
17 | Cc1cccc(C)c1OCCCCn1c(C2CC(=O)N(c3ccc(F)cc3)C2)nc2ccccc21 (configuration not stated) | 34% (inactive)
18 | COc1ccc(CNC(=O)c2ccc3c(c2)NC(=O)C(CS(=O)(=O)Cc2ccccc2Cl)N3)cc1 (configuration not stated) | 49% (inactive)
19 | COCCN(Cc1ccc(C)c(Br)c1)S(=O)(=O)c1ccc2[nH]c(=O)ccc2c1 | -3% (active)
20 | CN(C)c1ccc(C2CC(c3c(O)n(C4CCCCC4)c(=O)[nH]c3=O)=Nc3ccccc3S2)cc1 (configuration not stated) | 85% (inactive)
21 | Cc1cccc(CNC(=O)Cc2csc3ccccc23)c1 | 116% (inactive)
22 | O=C(CCn1c(=O)c2cccn2c2cccnc21)NCc1ccccc1Br | 93% (inactive)
23 | CCC(Sc1ncc(S(=O)(=O)c2ccc(Cl)cc2)c(=O)[nH]1)C(=O)Nc1ccc(OC)cc1 (configuration not stated) | 96% (inactive)
24 | CCOc1ccc(NC(=O)c2ccc(-c3nc(COc4ccccc4)c(C)o3)cc2)cc1 | 89% (inactive)

Row | SMILES | survival
25 | COc1cccc(C2C=C(c3ccc(C)cc3)Nc3c(C(=O)Nc4ccc(F)cc4)cnn32)c1OC (configuration not stated) | -3% (active)
26 | Cc1ccc(CCNC(=O)c2ccc3c(c2)c(C)c(C)n3Cc2ccccc2)cc1 | 125% (inactive)
27 | CCOC(=O)C1CCCN(c2c(C(=O)c3ccc(OCC)cc3)cnc3ccccc23)C1 (configuration not stated) | 0% (active)
28 | COc1ccc(CCNC(=O)c2cc(-c3ccc(C)cc3)nc3n[nH]c(-c4ccc(F)cc4)c23)cc1OC | 136% (inactive)
29 | CCOc1ccccc1C(=O)Nc1cccc2ccc(C)nc12 | 49% (inactive)
30 | CN1CCN(C(=O)C(=O)Nc2c3c(nn2-c2ccc(F)cc2)CSC3)CC1 | 81% (inactive)
31 | O=C(CSc1nc2ccccc2o1)NC1CC1 | 86% (inactive)
32 | Cc1cccc(-c2nc(CN3CCCC(C(=O)NCCc4ccc(Cl)cc4)C3)c(C)o2)c1 (configuration not stated) | 29% (inactive)
33 | O=C(Cn1nnc(-c2ccccc2)n1)N1CCCCC1 | 109% (inactive)
34 | COc1ccc(N2CCN(C(=O)CSc3n[nH]c(-c4ccccc4)n3)CC2)cc1 | 72% (inactive)
35 | CCOc1ccc(-c2cc3nc(C4CCN(C(=O)OC(C)(C)C)CC4)c(C(=O)Nc4c(C)cccc4C)cn3n2)cc1 | 86% (inactive)
36 | O=S(=O)(NCc1nc2cccnc2n1Cc1ccccc1Cl)c1ccc2c(c1)CCCC2 | 73% (inactive)
37 | Cc1ccc2nc(N3CCN(c4cccc(Cl)c4)CC3)c(-n3nc(C)cc3C)nc2c1 | 3% (active)
38 | CCN(CC)CCCNC(=O)c1ccc2c(c1)N(Cc1c(F)cccc1Cl)C(=O)c1ccccc1S2 | 139% (inactive)
39 | COc1cccc(OCc2nc3ccccc3n2CCOc2ccccc2)c1 | 74% (inactive)
40 | CCOC(=O)c1cccc(NS(=O)(=O)c2cc(Br)cc3c2N(C(=O)C2CC2)CC3)c1 | 151% (inactive)
41 | COc1cccc2cc(-c3nc4ccc(C)cc4[nH]3)c(=O)oc12 | 73% (inactive)
42 | CCC(Oc1ccc(F)cc1)C(=O)Nc1nc(-c2ccc(F)cc2)ns1 (configuration not stated) | -1% (active)
43 | Fc1ccc(Nc2ncnc3c2nc2n3CCCCC2)c(F)c1 | 14% (active)
44 | Cc1cccc(-c2nc(Cn3c(SCc4cccc(C(F)(F)F)c4)nc4ccncc43)c(C)o2)c1 | 81% (inactive)
45 | COc1ccc(-c2nc(-c3ccccc3)c(-c3ccccc3)[nH]2)cc1Br | 81% (inactive)
46 | O=C(O)c1cccc(NC(=O)c2cccc(S(=O)(=O)Nc3cccc(F)c3)c2)c1 | 169% (inactive)
47 | COc1ccc(-c2nc(CSc3nnc(C)n4c3cc3oc(C)cc34)c(C)o2)cc1OC | 89% (inactive)

From PubChem BioAssay AID463173 (ICCB-Longwood Screening Facility, Harvard Medical School, 2010)
